These results are taken from PubChem BioAssay AID1851 (National Center for Advancing Translational Sciences (NCATS), 2009).

Molecules are shown by their SMILES. “And” between values parts separate entries of the source, which are not always exact repeats. Identical values can stand only once. About 5,100 (32%) of roughly 16,000 compounds were called active. Not shown: some 25% with an inconclusive outcome. The list shows a part of the results. Values without a mark were called inactive. Calls come from the whole dose curve; as a rule, active = well fitted curve in the direction sought with a large enough effect; inconclusive = small, poorly fitted or top-dose-only effect, or effect the other way; inactive = no such curve, though single readings can be large or run the other way.
% is set by controls: 0 for no effect and ±100 for the full control effect.

Chain of Cytochrome P450 3A4 (Homo sapiens) (P08684 whole entry, looked up): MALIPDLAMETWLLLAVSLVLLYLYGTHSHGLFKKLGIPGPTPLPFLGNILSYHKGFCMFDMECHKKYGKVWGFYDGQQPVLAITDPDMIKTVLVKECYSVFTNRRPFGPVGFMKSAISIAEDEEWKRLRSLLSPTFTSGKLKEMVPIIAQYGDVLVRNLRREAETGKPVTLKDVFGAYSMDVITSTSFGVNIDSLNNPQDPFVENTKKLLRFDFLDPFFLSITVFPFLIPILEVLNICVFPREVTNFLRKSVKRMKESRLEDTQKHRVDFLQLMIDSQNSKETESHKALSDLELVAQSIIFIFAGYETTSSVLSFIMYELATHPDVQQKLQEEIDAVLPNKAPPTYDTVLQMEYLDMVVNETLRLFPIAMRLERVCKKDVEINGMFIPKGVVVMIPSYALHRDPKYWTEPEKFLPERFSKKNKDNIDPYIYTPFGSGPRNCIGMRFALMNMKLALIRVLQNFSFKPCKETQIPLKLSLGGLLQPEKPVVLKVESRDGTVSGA

For this assay, the target named is Cytochrome P450 3A4 (Homo sapiens) (UniProt P08684). Description: Cytochrome panel assay with activity outcomes. The conditions noted are these: recombinant CYP, pro-luciferin dealkylation, luminescence, p450-cyp3a4; series mostly up to 57.1 µM; activity, negative = inhibition: at the top concentration. How it is done:
The P450 gene superfamily is involved in the metabolism and clearance of xenobiotics. This assay used various human CYP P450 isozymes to measure the dealkylation of various pro-luciferin substrates to luciferin. The luciferin is then measured by luminescence after the addition of a luciferase detection reagent. Pro-luciferin substrate concentration in the assay was equal to its KM for its CYP P450 isozyme. Inhibitors and some substrates limit the production of luciferin, and decrease measured luminescence.
NCGC Assay Protocol Summary:
1, Reagent, 2 uL, Isozyme and Pro-Luciferin
2, Library compounds, 23 nl, 40 uM to 0.24 nM dilution series
3, Controls, 23 nl, Isozyme specific inhibitor
4, Reagent, 2 uL, NADPH regeneration solution
5, Incubation time, 60 min, Isozyme specific temperature
6, Reagent, 4ul, Detection reagent
7, Incubation time, 20 min, Isozyme specific temperature
8, Detection, 1 sec, ViewLux luminescent read
The luciferase-based P450-GloTM Screening Systems were obtained from Promega (Madison, WI) for CYP 1A2 (V9770), CYP 2C9 (V9790), CYP2 C19 (V9880), CYP 2D6 (V9890), and CYP 3A4 Luciferin-PPXE (V9910) and were adapted for 1,536-well microplates and an automated protocol. The control compounds furafylline for 1A2 (F124), sulfaphenazole for CYP 2C9 (S0758), ketoconazole for CYP 2C19 (K1003), quinidine for 2D6 (Q3625), and ketoconazole for 3A4 (K1003) were purchased from Sigma Aldrich (St. Louis, MO). Recombinant P450 enzymes were obtained from baculovirus constructs expressed in insect cells (BD/Gentest).
Medium-binding white solid Kalypsys plates used. Mixtures kept on ice. 1A2: 10 nM 1A2, 100 uM Luc-ME, 100 mM KPO4; 2C9: 10 nM 2C9, 100 uM Luc-H, 25 mM KPO4; 2C19: 5 nM 2C19, 10 uM Luc-H EGE, 50 mM KPO4; 2D6: 5 nM 2D6, 30 uM Luc-ME EGE, 100 mM KPO4; 3A4: 10 nM, 25 uM Luc-PPXE. All amounts are reflected in their final concentration, working concentration is 2x.
NADPH regeneration solution: 1.3 mM NADP+, 3.3 mM glucose-6-phosphate, 3.3 mM MgCl2, 0.4 U/mL glucose-6-phosphate dehydrogenase for all isozymes, 200 mM KPO4 for 3A4. Mixture prepared at RT but kept on ice during automated run.
RT incubation in auxilliary plate hotel for 1A2, 2D6, and 3A4; 37C for 2C9 and 2C19.
Keywords: P450, CYP1A2, CYP2C19, CYP2C9, CYP2D6, CYP3A4, Luciferase, MLSMR, MLSCN, NIH Roadmap, qHTS, NCGC
In the case of `COc1ccc2c(c1)[C@]13CCCC[C@@H]1[C@H](C2)NCC3`, the AC50 was 15.8 µM (active).

As to `N#C/C(=C\c1ccc(O)c(O)c1)C(N)=S`, the AC50 is 12.6 µM (active) and 15.8 µM (active).

Consider `NS(=O)(=O)C[C-]1C=C[CH]([Sb-]([Cl])([Cl])([Cl])([Cl])[Cl])C=C1.c1ccncc1` (stereo not given), for which the “activity, negative = inhibition” value is 7.76% [at 11.4 µM].

Turning to `NC[C@@H](Cc1ccccc1)P(=O)(O)O`, the activity, negative = inhibition was -4.81% [at 11.4 µM].

Consider `O=NN(Cc1ccc(Cl)cc1)[C@@H](C(=O)O)c1ccccc1`, for which the activity, negative = inhibition was -7.56% [at 11.4 µM].

Turning to `COc1ccc(C[C@H]2NC[C@H](O)[C@@H]2OC(C)=O)cc1`, the “activity, negative = inhibition” value was -6.91%.

Consider `Cc1ccccc1-c1nc(CS(=O)CC(=O)N2CCC3(CC2)OCCO3)c(C)o1` (stereo not given), for which the “activity, negative = inhibition” value was 18.8%.

Take `Cc1cc(C)nc(NC2=NCCS2)n1`: the “activity, negative = inhibition” value is -3.88%.

Consider `CCSCC[C@H](N)C(=O)O`, for which the activity, negative = inhibition was 5.54% [at 11.4 µM].

On to `C[N+]1(C)C2CC[C@H]1CC(OC(=O)[C@@H](CO)c1ccccc1)C2` (stereo not given in full), for which the activity, negative = inhibition was 8.45% [at 11.4 µM].

In the case of `N[C@@H]1C=CC=C(C(=O)O)C1`, the activity, negative = inhibition entry was “inactive”.

Turning to `CC[C@H](Oc1ccc(Cl)cc1)C(=O)OC1C[C@H]2CC[C@@H](C1)N2C` (stereo not given in full), the “activity, negative = inhibition” value is -24.5%.

On to `NC[C@@H](O)CSP(=O)(O)O`, for which the “activity, negative = inhibition” value was 2.73% [at 11.4 µM].

Take `C[C@@H]1[C@@H]2Cc3ccc(O)cc3[C@@]1(C)CCN2CC1CC1`: the “activity, negative = inhibition” value was 18.4%.

For the compound `N[C@@H](Cc1ccccc1)P(=O)(O)O`, the activity, negative = inhibition was -2.63% [at 11.4 µM].

For `CN(CCc1ccc(Cl)c(Cl)c1)[C@H]1CCCC[C@H]1N1CCCC1`, the AC50 was 12.6 µM (active).

Take `CCCCCC[C@H]1C(=O)O[C@H](C)[C@H](NC(=O)c2cccc(NC=O)c2O)C(=O)O[C@@H](C)[C@H]1OC(=O)CC(C)C`: the AC50 was 5.01 µM (active).

In the case of `CC[C@H](CO)NC(=O)[C@@H]1C=C2c3cccc4c3c(cn4C)C[C@@H]2N(C)C1`, the “activity, negative = inhibition” value was -17.3%.

On to `COc1ccc(CCNc2cc(-c3ccccc3)nc3ncnn23)cc1`, for which the AC50 was 5.62 µM (active).

Regarding `CC1(C)CCC2=C(O1)c1ccccc1C(=O)C2=O`, the AC50 is 15.8 µM (active).

For the compound `Cc1cccc(N2C(=O)NC(=O)/C(=C\c3cnn(-c4ccccc4)c3)C2=O)c1`, the “activity, negative = inhibition” value was 8.31% [at 2.29 µM].

On to `CC(NCc1ccc(Cl)cc1)C(O)c1ccccc1` (stereo not given), for which the “activity, negative = inhibition” value was -27%.

`CC(=O)OC1=CC2=CC[C@H]3[C@H]4CCC(=O)[C@@]4(C)CC(=O)[C@]3(S)[C@]2(C)CC1`: the “activity, negative = inhibition” value was -29.7% [at 11.4 µM].

With `COc1cc2c(cc1OC)[C@@]13CCN4C=C5CCO[C@H]6CC(=O)N2[C@@H]1[C@@H]6[C@H]5C[C@H]43`, the activity, negative = inhibition was 13.3% [at 11.4 µM].

`CN1CC[C@@]2(CCCN(C(=O)Oc3ccccc3)C2)C1`: the AC50 is 12.6 µM (active).

On to `Nc1nc(N)c(N=Nc2ccc([As](=O)(O)O)c(O)c2)c(N)n1`, for which the “activity, negative = inhibition” value is 7% [at 11.4 µM].

Take `CC1(C)CCC(C)(C)c2c1ccc(O)c2Cc1c(O)ccc2c1C(C)(C)CCC2(C)C`: the “activity, negative = inhibition” value was -26.4% [at 11.4 µM].

With `CCCCc1nc2ccccc2c(=O)n1-c1ccccc1[N+](=O)[O-]`, the AC50 was 15.8 µM (active).

`CC1=NCCc2c1[nH]c1cc(O)ccc21`: the activity, negative = inhibition was -15.3% [at 25.6 µM].

`CN1CCc2cccc(Cl)c2CC1`: the activity, negative = inhibition entry was “inactive”.

As to `O[C@@H](c1cc(-c2ccccc2)nc2c1ccc1ccccc12)[C@@H]1CCCCN1`, the activity, negative = inhibition was -0.102% [at 11.4 µM].

On to `CC1(C)N(O)C(c2ccc(C(=O)O)cc2)=[N+]([O-])C1(C)C`, for which the “activity, negative = inhibition” value is -3.6%.

As for `CC(C)(C)C(=O)CP(=O)(O)O`, the “activity, negative = inhibition” value is -7.32% [at 11.4 µM].

`CCCc1cc2c(n1Cc1ccc(C)cc1)C(C)C1CN(C(=O)c3ccccc3)C(C)(C(=O)OC)C21` (stereo not given): the AC50 is 3.16 µM (active).

Turning to `N[C@@H](Cn1ccc(=O)n(Cc2ccc(C(=O)O)cc2)c1=O)C(=O)O`, the activity, negative = inhibition entry is “inactive”.

With `CNCCc1ccc(O)c(O)c1`, the “activity, negative = inhibition” value was -18.3%.

On to `C[C@@H](Cc1ccccc1)NCCC(c1ccccc1)c1ccccc1`, for which the activity, negative = inhibition was -15.2% [at 25.6 µM].

As for `COc1cc2c(cc1O)C[C@@H]1c3c(cc(O)c(OC)c3-2)CCN1C`, the “activity, negative = inhibition” value was -12.7% [at 11.4 µM].

`CN1CCN(C(=O)O[C@@H]2c3nccnc3C(=O)N2c2ccc(Cl)cn2)CC1`: the “activity, negative = inhibition” value is -19.1%.

`CN1CCc2nc3ccc(F)cc3c(C(N)=O)c2C1`: the “activity, negative = inhibition” value was 3.25%.

As to `OC(c1ccccc1)(c1ccccc1)C1CCCN1` (stereo not given), the activity, negative = inhibition was -2.76% [at 2.29 µM].

Turning to `O=C(Cc1ccc(Cl)c(Cl)c1)N1CCCC[C@H]1CN1CCCC1`, the AC50 is 15.8 µM (active) and 7.94 µM (active).

Turning to `C[As+](C)(c1ccc(Br)c([N+](=O)[O-])c1)c1ccc(Br)c([N+](=O)[O-])c1.O=[N+]([O-])O`, the activity, negative = inhibition was -4.86% [at 11.4 µM].

As for `CC(=O)O/C(=C1/C[C@H]2[C@@H]3CC=C4C[C@@H](OC(C)=O)CC[C@]4(C)[C@@H]3CC[C@]2(C)C1=O)C(F)(F)F`, the activity, negative = inhibition is 4.88% [at 11.4 µM].

For the compound `CNC(=O)OCC[N+](C)(C)C`, the activity, negative = inhibition result is “inactive”.
